The full list was thinned out, with hits kept by preference.
LmPK inh = qHTS Assay for Inhibitors of Leishmania Mexicana Pyruvate Kinase (LmPK). Q27686. purified LmPK, Kinase-Glo ATP luminescence, 1 h. Potency, µM (series often up to 57.5 µM), for the others: at the top dose activity change, negative = inhibition, usual class: inhibitors. actives 0.37% (n = 290,000). AID 1721, 2009; also: potency is read from the fitted curve at half-maximal effect; % is scaled to controls: 0 for no effect and ±100 for the full control effect
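ATP generated from ADP (0.1 mM) and PEP (0.5 mM) by 0.1 nM LmPK over 1 h at room temperature (pH 7.2 imidazole buffer) was detected by coupled luciferase luminescence. Values were normalized to uninhibited and no-enzyme wells.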
Cycloheximide cs = Cycloheximide Counterscreen for Small Molecule Inhibitors of Shiga Toxin | max response, % | actives 12% (n = 300,000) | AID 2314, 2010 | cell reporter, cycloheximide protein synthesis inhibition counterscreen; in the data active = max response mostly above about 13%, no sharp cut-off; inactive = mostly below about 14%; also: read at 38.3 µM for the half of the compounds with a filed dose; 0% is about no effect
FBPA Giardia inh = qHTS Assay for Inhibitors of Fructose-1,6-bisphosphate Aldolase from Giardia Lamblia; A8B2U2; purified Giardia FBPA; Potency, µM (series often up to 59.6 µM), for the others: at the highest dose activity, negative = inhibition, actives largely listed as inhibitors; actives 0.71% (n = 290,000); AID 2451, 2010; also: potency is read from the fitted curve at half-maximal effect; % is scaled to controls: 0 for no effect and ±100 for the full control effect; nearly all actives have a fitted effect of over 55% in size
Target sequence (A8B2U2 whole entry, looked up): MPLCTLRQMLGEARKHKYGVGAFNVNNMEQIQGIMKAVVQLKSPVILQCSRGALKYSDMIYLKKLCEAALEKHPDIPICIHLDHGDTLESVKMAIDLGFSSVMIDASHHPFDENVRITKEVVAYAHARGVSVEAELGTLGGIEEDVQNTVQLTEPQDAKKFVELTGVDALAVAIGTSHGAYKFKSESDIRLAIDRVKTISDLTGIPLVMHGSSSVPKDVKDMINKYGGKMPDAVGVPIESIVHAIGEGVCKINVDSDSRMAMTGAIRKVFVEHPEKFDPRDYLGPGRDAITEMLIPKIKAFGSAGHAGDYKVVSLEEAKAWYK
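Giardia FBPA (40 nM reagent) was preincubated 10 min at RT with compound (up to 57.5 uM final), then substrate plus GAPDH/TPI/NAD/arsenate coupling system with diaphorase/resazurin was added; resorufin fluorescence (525/598 nm) was read after 20 min.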
Shiga inhibitor = A qHTS for Small Molecule Inhibitors of Shiga Toxin | Vero cells, Shiga toxin protein synthesis inhibition reporter | inhibition, % at 38.7 µM | actives 9.2% (n = 290,000); in the data active = inhibition mostly above about 28%, no sharp cut-off; inactive = mostly below about 43%; also: 0% is about no effect
RE007 growth inh = qHTS Assay for Inhibitors of the HIV-1 protein Vpr. S. pombe RE007 Vpr strain, BacTiter-Glo ATP luminescence, 24 h. Potency, µM (top dose mostly 92.2 µM), for the others: at the top dose activity change, negative = less growth, usual class: inhibitors. actives 0.21% (n = 360,000); active = well fitted falling curve with a large enough effect; inconclusive = small, poorly fitted or top-dose-only effect; inactive = no such curve, though single readings can be large or run the other way; also: potency is read from the fitted curve at half-maximal effect; % is scaled to controls: 0 for no effect and ±100 for the full control effect; nearly all actives have a fitted effect of over 50% in size
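Fission yeast RE007 carrying one integrated HIV-1 vpr copy, seeded at OD 0.01 in PMG+AL medium with 23 nL pinned compound. Grown 24 h at 30 degrees; viability read by BacTiter-Glo luminescence after 5 min.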
TbPYK inhibitor = qHTS of Trypanosoma Brucei Inhibitors; pyruvate kinase (Trypanosoma brucei), Q57TT1; TbPYK enzyme, Kinase-Glo Plus ATP luminescence, 45 min; Potency, µM (top dose mostly 76.8 µM), without a hit: at the top dose activity, negative = inhibition, actives largely listed as inhibitors; actives 0.12% (n = 410,000); AID 624173, 2012; also: potency is read from the fitted curve at half-maximal effect; % is scaled to controls: 0 for no effect and ±100 for the full control effect; nearly all actives have a fitted effect of over 50% in size
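TbPYK + substrate in 50 mM TEA pH 7.2, 100 mM KCl, 10 mM MgCl2, 0.05% BSA, 0.01% Tween-20; cpd pinned; ADP 130 uM final; 45 min RT; Kinase-Glo Plus 10 min; luminescence endpoint.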
* marks the source's active call; other numbers are inactive results; i = inactive; ? = inconclusive; nt = no result given; + = active, no number; [ ] = another dose, or the depositor's remark. Unless noted, calls follow the shape of the dose curve; as a rule, active = well fitted curve in the direction sought with a large enough effect; inconclusive = small, poorly fitted or top-dose-only effect, or another doubt; inactive = no such curve, though single readings can be large; an effect the other way counts as inactive or inconclusive.

SMILES | LmPK inh | Cycloheximide cs | FBPA Giardia inh | Shiga inhibitor | RE007 growth inh | TbPYK inhibitor
Cc1cc(C(=O)N/N=C/c2cccc(OC(=O)c3cccc(Br)c3)c2)n[nH]1 | -10.6% | 15.0 | nt | 23.1* | 1.3% | 3.8%
O=C(Nc1cccc(NC(=O)c2ccc(F)cc2)c1)c1ccc(F)cc1 | 4.0% | -3.5 | -3.6% | -4.5 | -7.1% | 7.0%
COC(=O)C(=O)C/C(=N/Nc1ncnc2ccccc12)c1ccc(Cl)cc1 | 2.1% | 27.0* | 25.4% | 86.1* | 7.8% | -9.3%
Cc1[nH]n(-c2ccc(Br)cc2)c(=O)c1/C=N/NC(=O)c1ccccc1 | -4.8% | 28.3* | 1.8% | 91.6* | -1.2% | 4.6%
COc1cccc(C(=O)N2CCCCC2CCN2CCCCC2)c1 (configuration not stated) | nt | nt | nt | nt | nt | 1.3%
CCc1ccc(NC(=O)C2CCN(c3nnc(-n4c(C)ccc4C)s3)CC2)cc1 | nt | nt | nt | nt | nt | 2.5%
O=C(O)c1ccc(-c2sc(Nc3ccccc3)n[n+]2-c2ccc(F)cc2)cc1 | 0.0% | -1.6 | ? | -4.6 | -0.4% | -8.4%
CC1=C(c2ccc(C)c(C)c2)S(=O)(=O)N=C1N1CCN(c2cccc(C(F)(F)F)c2)CC1 | nt | nt | nt | nt | nt | -3.7%
COc1ccc(C)cc1NC(=O)c1ccoc1C | -0.2% | -2.8 | -3.1% | 13.1 | -10.4% | 0.0%
COc1ccc(-c2cc(C(F)(F)F)n3nc(C(=O)O)c(Cl)c3n2)cc1OC | nt | nt | nt | nt | nt | 2.3%
O=C(O)C=C1CCN(c2ncc(C(F)(F)F)cc2Cl)CC1 | 0.6% | 26.2* | 11.3% | 33.9 | -10.0% | -1.7%
O=C(Nc1ccccc1)Nc1cnccn1 | -8.9% | 15.2 | 5.1% | 24.2* | -11.2% | 6.2%
CCCN1CCN(CC2=C(C(=O)OCC)C(c3ccc(OC(C)C)cc3)NC(=O)N2)CC1 (configuration not stated) | nt | nt | nt | nt | nt | -1.8%
CCSc1ccc(/C(N)=N/OC(=O)c2cccs2)cn1 | -2.0% | 45.6* | nt | 88.4* | 4.7% | -6.7%
COc1ccc(-c2cc(C(=O)NCC3CCCO3)c3ccccc3n2)c(OC)c1 (configuration not stated) | -0.8% | -3.4 | -13.1% | 1.6 | -9.7% | -2.2%
CCOC(=O)c1cc(-c2ccccc2)n(CCC(=O)Nc2ccc(C(F)(F)F)cc2)c1C | nt | nt | nt | nt | nt | 7.5%
C/C(CC(=O)NC1CCCCC1)=N\NC(=O)c1ccccc1C | -0.2% | 13.6 | -1.1% | 63.4* | -1.5% | -0.3%
O=C(NCc1ccccc1F)Nc1ccc([N+](=O)[O-])cc1 | 7.5% | 17.6 | -2.3% | 35.2* | -13.5% | 0.6%
CN(C)S(=O)(=O)c1ccc(-c2csc(N/N=C/c3ccc(O)cc3)n2)cc1 | 10.3% | 14.0* | -15.4% | 32.4 | -9.4% | -9.4%
CCOc1ccccc1NC(=O)N(Cc1ccc(C)o1)C1CCN(C(C)=O)CC1 | nt | nt | nt | nt | nt | -0.8%
Cc1cc(C)cc(C(=O)N(Cc2nc(-c3ccc(Cl)cc3)no2)C(C)C)c1 | nt | nt | nt | nt | nt | -5.2%
O=C(/C=C/c1ccc(OCc2cccc(Cl)c2)cc1)N1CCOCC1 | -0.6% | 23.6* | 6.1% | 45.0 | 9.3% | 1.8%
CC(C)(C)C(=O)Nc1ccc(NC(=O)C(C)(C)C)cc1 | -1.7% | 4.2 | 10.2% | 17.2 | 1.0% | 3.1%
COc1cccc(-c2cccc(NC(=O)C3CCN(Cc4nccs4)CC3)c2)c1 | -5.9% | 1.2 | nt | -2.4 | -9.6% | 1.4%
CCOc1ccc(CN2CCC(C(=O)Nc3cccc(-c4ccn[nH]4)c3)CC2)cc1Cl | 4.1% | 23.9* | nt | 43.0* | -1.9% | 4.7%
SMILES | LmPK inh | Cycloheximide cs | FBPA Giardia inh | Shiga inhibitor | RE007 growth inh | TbPYK inhibitor
O=C(NN1C(=O)c2ccccc2C1=O)C1C2CCCCC21 (configuration not stated) | 6.3% | 10.6* | -0.2% | 8.5 | 4.3% | -3.4%
COC(=O)c1c(SCC(=O)Nc2cccc(Cl)c2C)[nH]c2ccccc2c1=O | nt | nt | nt | nt | nt | -5.4%
CC1=CN2C(=N)/C(=C/c3ccc(Sc4ccc(C)cc4)o3)C(=O)N=C2S1 | 3.8% | 23.1* | 20.1% | + | 8.3% | -13.6%
O=C(Nc1ccc(-c2nc3ccccc3s2)cc1)C1=COCCO1 | -11.6% | 39.5* | 6.4% | 55.5* | -18.6% | -7.8%
C=CCn1c(O)c(C(C)=NCCN2CCCCC2)c(=O)[nH]c1=O | 10.2% | -2.8 | -3.1% | -15.7 | 12.6% | 0.3%
Cc1cc(NC(=O)CCN2C(=O)C3C4C=CC(C4)C3C2=O)ccc1Br (configuration not stated) | 1.0% | 22.9* | 6.6% | 52.0 | -7.2% | 3.1%
Cc1ccc(-c2csc(NC(=O)c3ccno3)n2)cc1 | 7.7% | 22.2* | -19.2% | 21.0 | ? | 7.8%
C=CCSc1nnc(-c2cccnc2)o1 | -4.2% | 15.0* | -1.1% | 22.0* | 5.1% | 0.8%
CC(C)(C)C(=O)Nc1nnc(CSCc2ccccc2F)s1 | 2.1% | 90.2* | 4.8% | 105.4* | -15.5% | 2.9%
O=c1c2oc3ccccc3c2ncn1Cc1ccccc1Cl | 3.2% | 17.2 | 6.4% | 50.6 | -1.4% | 2.5%
CCCC(=O)Nc1ccc(C)c(O)c1 | 2.5% | -1.5 | 0.2% | -10.0 | 28.0% | -0.4%
CCOC(=O)[C@]12CCCC=C1N(Cc1ccco1)C(=O)[C@H](CC(=O)NCc1cccc3ccccc13)C2 | nt | nt | nt | nt | -11.9% | 1.7%
Clc1ccc(SCc2cn3ccccc3n2)cc1 | -0.6% | 36.8* | 0.6% | 53.6* | -2.8% | 5.7%
COc1cccc(CN2CCN(Cc3cccc4c3OCO4)CC2CCO)c1 (configuration not stated) | -10.4% | 19.5* | -6.8% | 46.8 | -11.6% | -6.7%
Cc1cc(C)c(NC(=O)CSc2n[nH]c(-c3ccccc3Cl)n2)c(C)c1 | nt | nt | nt | nt | nt | -6.7%
COc1ccc(-c2cc(C(=O)OCC(=O)N(C)C)c3ccccc3n2)cc1 | 5.2% | 26.5* | 7.0% | 30.4 | ? | 4.1%
CSc1ncc(C(=O)N2CCN(c3cc(C)ccc3C)CC2)c(C)n1 | nt | nt | nt | nt | nt | -1.8%
COc1cc2c(cc1OC)C1O[C@](c3ccsc3)(C2)Oc2c1c(=O)oc1ccc(F)cc21 | -7.6%[11.5 µM] | 15.5* | 2.2%[12.9 µM] | i | nt | nt
COc1ccc(NC(=O)c2cc(S(=O)(=O)N3CCc4ccccc43)cn2C)cc1 | -3.9% | 14.3* | 0.2% | 28.2* | 12.9% | -3.9%
